Source: PubChem (Broad Institute)
LMP1 NFkB inh – Epstein-Barr LMP1 NF-kappaB reporter inhibition; LMP1-induced NF-kappaB luciferase reporter cells, luminescence; inhibition, % at 12.5 µM; AID 504558; 350,000 compounds, 0.69% hits; in the data active = inhibition above about 41%; inconclusive = no clear call, values can overlap the other calls;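 note: 0% = neutral control wells and 100% = reference inhibitor control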
PAX8 reporter – lowers PAX8-driven luciferase in RMG-I cells; RMG-I TPO-luciferase reporter, SteadyGlo, 24 h; inhibition, % at 12.6 µM; 360,000 compounds, 1.2% hits; AID 652154;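 active = mean replicate inhibition at least 60% with every replicate also reaching 60%; inconclusive = only one of the two criteria is met; inactive = mean below 60% and not all replicates reaching 60%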;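 note: luciferase light reporting Pax8 driven TPO promoter activity; plate controls were median of neutral control wells for no effect and mitoxantrone controls for full effect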
PGC1a acetyl inh – PGC1a acetylation modulation, inhibitor mode. U2OS PGC1a acetylation, AlphaScreen anti-acetyl-lysine; with virally co-expressed GCN5 acetyltransferase. AID 651687. 350,000 compounds, 0.17% hits. inhibition, % at 15.6 µM;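 active = every replicate shows inhibition of at least 40%; inconclusive = mean inhibition at least 40% but some replicate below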;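 note: 0% = neutral control wells and 100% = positive control wells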
EWS-Fli block – blocks EWS/Fli oncoprotein-driven transcription | 350,000 compounds, 0.67% hits | AID 651661 | inhibition, % at 12.6 µM | A673 NR0B1-luciferase reporter, viability-normalised;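 active = mean inhibition of at least 50% after viability correction, with every replicate also passing that limit; inconclusive = mean reaches 50% but only one of two replicates passes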;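 note: firefly luciferase signal divided by Alamar Blue viability fluorescence both relative to DMSO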
TRPM1 prom inh – reduces MITF-dependent TRPM1 promoter luciferase signal; SK-MEL-5 TRPM1 promoter luciferase, 24 h; inhibition, % at 12.5 µM; 330,000 compounds, 0.83% hits;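 active = mean inhibition across replicates of 60% or more, whatever share of single replicates reaches that level; inconclusive = some that reach 60%, reason not given; inactive = mean inhibition across replicates below 60%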
LGR2 inh – inhibitors of bursicon-induced Drosophila LGR2 receptor cAMP signaling | HEK293 LGR2, CRE-luciferase, bursicon-stimulated, 4 h | inhibition, % at 9.99 µM | 380,000 compounds, 0.35% hits | AID 720647;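 active = drop in luminescence signal, shown as inhibition above about 50% in the replicate tests, limit read from the data, passing the limit was not always enough; inconclusive = probably only some replicates passing the limit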;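 note: agonist challenge used bursicon conditioned medium at about half maximal strength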
Starred values were filed as active, the others as inactive. Only some compounds are listed: those with a hit (about 2.2% of all), similar ones and a draw of the others.

Results for CCOC(=O)C1=C(O)/C(=C/c2ccc(CNC(=O)C(=O)Nc3ccc(C)cc3)o2)N=C1C ?
LMP1 NFkB inh: 77*; PGC1a acetyl inh: 17; TRPM1 prom inh: 11; LGR2 inh: -32

What do the screens show for `C[C@H](CO)N1C[C@H](C)[C@H](CN(C)Cc2ccccc2)Oc2ccc(NC(=O)Cc3cn(C)c4ccccc34)cc2CC1=O`?
PAX8 reporter: 13; EWS-Fli block: -3; LGR2 inh: 15

How did O=C(C[C@H]1C[C@@H]2c3cc(NC(=O)Nc4ccc(C(F)(F)F)cc4)ccc3O[C@@H]2[C@@H](CO)O1)NCc1ccc2c(c1)OCO2 do in these assays?
PAX8 reporter: 65*; PGC1a acetyl inh: 11; EWS-Fli block: 29; LGR2 inh: 9

How did O=C1[C@H]2[C@@H](c3ccccc3)N[C@]3(CCCN(Cc4ccco4)C3=O)[C@H]2C(=O)N1Cc1ccccc1 do in these assays?
LMP1 NFkB inh: -1; PAX8 reporter: 3; PGC1a acetyl inh: 0; EWS-Fli block: 6; LGR2 inh: 7

How did CO[C@H]1CN(C)C(=O)c2cc(NC(=O)Nc3ccccc3)ccc2OC[C@@H](C)N(C(C)=O)C[C@H]1C do in these assays?
PGC1a acetyl inh: -3; EWS-Fli block: -1; LGR2 inh: -16

What do the screens show for `CNC[C@@H]1Oc2ncc(-c3ccccc3F)cc2C(=O)N([C@@H](C)CO)C[C@@H]1C`?
PAX8 reporter: -13; PGC1a acetyl inh: 30; EWS-Fli block: -1; LGR2 inh: -1

How did CCCCc1cc(=O)oc2c(CN(C)C)c(O)ccc12 do in these assays?
LMP1 NFkB inh: 7; PGC1a acetyl inh: 0; TRPM1 prom inh: 0

Results for Cc1ccc2nc(-c3cc(-c4ccccc4)no3)cn2c1 ?
LMP1 NFkB inh: 37; PAX8 reporter: 40; PGC1a acetyl inh: 1; EWS-Fli block: 69*; TRPM1 prom inh: 31

How did CCN(CC)C(=O)c1ccc(-c2cccs2)s1 do in these assays?
LMP1 NFkB inh: -24; PAX8 reporter: -162; EWS-Fli block: -54; TRPM1 prom inh: -80

What do the screens show for `CCC(OC(=O)c1ccc(S(C)(=O)=O)c([N+](=O)[O-])c1)C(=O)NC1C2CC3CC(C2)CC1C3` (centres undefined)?
PAX8 reporter: 94*; EWS-Fli block: 47; LGR2 inh: 6

How did CCOC(=O)c1ccc(NC(=O)Cn2ncc(Cl)c(Cl)c2=O)cc1 do in these assays?
LMP1 NFkB inh: -28; PAX8 reporter: 95*; EWS-Fli block: 37; TRPM1 prom inh: 103*; LGR2 inh: 10

How did O=C(C[C@@H]1CC[C@H]2[C@@H](COC[C@H](O)CN2C(=O)c2ccccn2)O1)N1CCN(c2ccccc2)CC1 do in these assays?
PAX8 reporter: 0; PGC1a acetyl inh: 4; EWS-Fli block: -5; LGR2 inh: -18

How did C[C@@H]1CN([C@@H](C)CO)C(=O)c2cc(NC(=O)Cn3cnnn3)ccc2O[C@H]1CN(C)Cc1ccc(C(=O)O)cc1 do in these assays?
PGC1a acetyl inh: -4; EWS-Fli block: -2; LGR2 inh: -17

Results for CC(C)c1cn(CC[C@H]2CC[C@@H](NS(=O)(=O)c3ccc(F)cc3)[C@H](CO)O2)nn1 ?
PAX8 reporter: 8; PGC1a acetyl inh: 6; EWS-Fli block: 7; LGR2 inh: -8

How did COCCNC(=O)C1CCC(CNS(=O)(=O)c2ccc(F)cc2)CC1 (centres undefined) do in these assays?
LMP1 NFkB inh: 6; PAX8 reporter: 0; PGC1a acetyl inh: 2; EWS-Fli block: -14; TRPM1 prom inh: -4; LGR2 inh: 4

How did COc1ccc2nc(N3CCCC(C(=O)NCCCN4CCN(C)CC4)C3)sc2c1 (centres undefined) do in these assays?
LMP1 NFkB inh: -7; PAX8 reporter: -36; PGC1a acetyl inh: 70*; TRPM1 prom inh: -13

What do the screens show for `C[C@H]1CN([C@@H](C)CO)C(=O)c2cccc(NC(=O)NC3CCCCC3)c2O[C@H]1CN(C)Cc1ccncc1`?
PAX8 reporter: -15; PGC1a acetyl inh: -1; EWS-Fli block: 0; LGR2 inh: -7

How did C[C@@H]1CN([C@H](C)CO)C(=O)c2cccc(NC(=O)Nc3ccc(F)cc3)c2O[C@H]1CN(C)C(=O)Nc1ccc2c(c1)OCO2 do in these assays?
PAX8 reporter: -27; PGC1a acetyl inh: 4; EWS-Fli block: -88; LGR2 inh: -2

Results for COc1cccc(/C=N/Nc2nccnc2Cl)c1O ?
LMP1 NFkB inh: 72*; PAX8 reporter: inconclusive; PGC1a acetyl inh: 36; EWS-Fli block: -40; TRPM1 prom inh: 59; LGR2 inh: 76*

What do the screens show for `CN(C)C(=O)C[C@@H]1C[C@@H]2c3cc(NC(=O)Nc4ccccc4F)ccc3O[C@@H]2[C@@H](CO)O1`?
PAX8 reporter: 0; PGC1a acetyl inh: -3; EWS-Fli block: -1; LGR2 inh: -1

Results for CC(C)(C)CC(C)(C)c1ccc(OCCOCC[N+](C)(C)Cc2ccccc2)cc1 ?
LMP1 NFkB inh: 7; PAX8 reporter: 78*; EWS-Fli block: 25; TRPM1 prom inh: 78*; LGR2 inh: 36

What do the screens show for `COc1cccc(S(=O)(=O)Nc2ccc3c(c2)[C@H]2C[C@@H](CC(=O)O)O[C@H](CO)[C@H]2O3)c1`?
PAX8 reporter: -3; PGC1a acetyl inh: 14; EWS-Fli block: -1; LGR2 inh: 1

Results for COc1ccc(-c2nnn(Cc3ccccc3)n2)cc1OC ?
LMP1 NFkB inh: 2; PAX8 reporter: -31; PGC1a acetyl inh: -2; EWS-Fli block: -26; TRPM1 prom inh: -25; LGR2 inh: -14

How did O=C(N/N=C\c1ccc([N+](=O)[O-])s1)c1cncc(Br)c1 do in these assays?
LMP1 NFkB inh: 13; PAX8 reporter: 86*; EWS-Fli block: -6; TRPM1 prom inh: 78*

What do the screens show for `C[C@H](CO)N1C[C@H](C)[C@H](CN(C)S(=O)(=O)c2ccc(Cl)cc2)OCCCC[C@H](C)Oc2ccc(NS(=O)(=O)c3ccc(Cl)cc3)cc2C1=O`?
PAX8 reporter: 81*; PGC1a acetyl inh: 8; EWS-Fli block: 4; LGR2 inh: 21

Results for COc1cccc(N(C(=O)CCl)C(C(=O)NCCc2ccccc2)c2cccs2)c1 (centres undefined) ?
LMP1 NFkB inh: 36; PGC1a acetyl inh: inconclusive; TRPM1 prom inh: 88*; LGR2 inh: 16

What do the screens show for `O=C(CC(c1ccc(F)cc1)c1ccco1)N1CCOCC1` (centres undefined)?
LMP1 NFkB inh: 61*; PGC1a acetyl inh: -2; TRPM1 prom inh: 7; LGR2 inh: 7

How did O=C(Nc1ccc(F)cc1)N[C@H]1CC[C@@H](CCNS(=O)(=O)c2ccccc2F)O[C@H]1CO do in these assays?
PGC1a acetyl inh: 13; EWS-Fli block: 2; LGR2 inh: -17

How did C[C@@H]1CCCCO[C@@H](CN(C)Cc2ccc(Cl)c(Cl)c2)[C@@H](C)CN([C@@H](C)CO)C(=O)c2cc(NC(=O)Nc3ccccc3)ccc2O1 do in these assays?
PAX8 reporter: 81*; PGC1a acetyl inh: 6; EWS-Fli block: 6; LGR2 inh: 14

How did C[C@@H]1CN([C@@H](C)CO)C(=O)c2cc(C#CC3CCCCC3)cnc2O[C@H]1CN(C)C(=O)C1CCCCC1 do in these assays?
PGC1a acetyl inh: -5; EWS-Fli block: 20; LGR2 inh: 10

How did C[C@@H]1CN([C@@H](C)CO)C(=O)c2cc(NS(=O)(=O)c3ccc(Cl)cc3)ccc2O[C@@H](C)CCCCO[C@H]1CN(C)S(=O)(=O)c1ccc(Cl)cc1 do in these assays?
PAX8 reporter: -4; PGC1a acetyl inh: 5; EWS-Fli block: 1; LGR2 inh: 8
